Assay results: PubChem BioAssay (NCI)
This is part of a sample that, as a whole, favours compounds with a hit. Of some 83,000 tested, about 20% had one in any assay.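 Plates (96-well) were seeded with cells, treated with compound at one concentration, and incubated for 48 hours before percent growth was determined.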 The source made the active and inactive calls. Rule for the calls: active = growth percent below 10; inactive = the rest.

tested on: U251 CNS; experiment: NCI-60 one-dose screen, 48 h (100 = growth as untreated, 0 = no growth, -100 = all killed); settings: 10 µM unless noted

Structure (SMILES) | growth
COC(=O)c1c2c(c(C)[n+]([O-])c1C)C(=O)C(NCc1ccc(OC)cc1)=CC2=O | -13.9% (active)
O=C1/C(=C\c2cccc3nccnc23)SC(=S)N1CCc1ccc(O)cc1 | 107% (inactive)
Cc1cn(-c2cc(NC(=O)c3cncc(C#Cc4c(N)ncc5ccc(F)cc45)c3)cc(C(F)(F)F)c2)cn1 | 80.4% (inactive)
CCCCNC(=O)Oc1ccc(/C(=C(/C)Cc2ccc(OC)cc2)c2ccc(OCCN3CCCCCC3)cc2)cc1 | 62.5% (inactive)
COc1ccc(-c2n[nH]c(=O)c3nc(NC(=S)Nc4ccc(Oc5ccccc5)cc4)sc23)cc1 | 83.3% (inactive)
O=C(/C=C/C12c3ccccc3C(c3ccccc31)C1C(=O)NC(=O)C12)c1ccc(Br)cc1 (stereo not drawn) | 29.2% (inactive)
C=CN(C(=O)N1CCN(c2cc3c(cc2F)c(=O)c(C(=O)O)cn3C2CC2)CC1)c1nc(-c2ccc(OC)cc2)cs1 | 13.4% (inactive)
Cc1cc(Nc2ccc(C(=O)N3CCCC3)cc2)nc(NCCCNc2ccnc3cc(Cl)ccc23)n1 | 53.5% (inactive)

tested on: PC-3 prostate; experiment: as above; settings: 10 µM unless noted

Structure (SMILES) | growth
O=C(/C=C/c1ccc(Oc2ccc(Br)cc2)cc1)c1ccc(Br)cc1 | 100% (inactive)
CO[C@H](C(=O)[C@@H](O)[C@@H](C)O)[C@@H]1Cc2cc3cc(O[C@H]4C[C@@H](O[C@H]5C[C@@H](O)[C@H](O)C(C)O5)[C@H](O)C(C)(O)O4)cc(O)c3c(O)c2C(=O)[C@H]1O[C@H]1C[C@@H](O[C@H]2C[C@@H](O[C@H]3C[C@@H](OC)[C@H](O)C(C)O3)[C@@H](O)C(C)O2)[C@H](O)C(C)O1 (stereo partly drawn) | 26.3% (inactive)
FC(F)(F)Oc1cccc(-c2cnc3ccc(-c4ccncc4)nn23)c1 | 15.5% (inactive)
O=S(=O)(Nc1cc(Sc2cccc3cccnc23)c(O)c2ccccc12)c1ccccc1 | 20.9% (inactive)
Cc1ccc(-c2nc(SCc3nc4cc(Cl)c(Cl)cc4[nH]3)[nH]c(=O)c2C#N)cc1 | 94% (inactive)
CN(C)S(=O)(=O)Oc1ccc(-c2sc3cc(OS(=O)(=O)N(C)C)ccc3c2C(=O)c2ccc(OCCN3CCCCC3)cc2)cc1 | 53.6% (inactive)
COc1ccc(C2=NN(C(C)=O)C(c3cn(-c4ccccc4)nc3-c3ccc(Cl)cc3)C2)cc1 (stereo not drawn) | 34.3% (inactive)
O=C(CSc1nnc(-c2cc(-c3ccccc3)nc3ccccc23)n1-c1ccccc1)Nc1ccc(C(=O)/C=C/c2ccc(Cl)cc2)cc1 | 81% (inactive)
CCOC(=O)C(=Cc1ccc(-c2ccccc2)cc1)C(=O)OCC | 31.8% (inactive)
Cc1ccc(S(=O)(=O)N2CCC(=O)c3ccccc32)cc1 | 74.8% (inactive)
COc1ccccc1N(C(C)=O)C1=C(Cl)C(=O)c2ccccc2C1=O | 3.3% (active)
C=C(C)[C@@H]1CC[C@]2(C(N)=O)CC[C@]3(C)[C@H](CC[C@@H]4[C@@]5(C)CC[C@H](OCCC#N)C(C)(C)[C@@H]5CC[C@]43C)[C@@H]12 | 68.8% (inactive)
CN(C)CCCC1(c2ccc(F)cc2)OCc2cc(-c3cc4ccccc4s3)ccc21 (stereo not drawn) | 28.8% (inactive)
[2H]C([2H])([2H])Oc1ccc(F)cc1/C=C/C(=O)/C=C(/C=C/c1cc(F)ccc1OC([2H])([2H])[2H])OB(F)F | 66.7% (inactive)
COc1ccc(/C(C)=C(/c2ccc(OCCCN(C)C)cc2)c2ccc(OC(=O)c3ccccc3)cc2)cc1 | 73.4% (inactive)
Cc1ccc2c(=O)cc(C(=O)Nc3sc4c(c3C(=O)NCc3cccnc3)CCCC4)oc2c1C | 99.2% (inactive)
CCCCCCCC/C=C\CCCCCCCCOc1ccc(CC(=O)NCC[N+]2(C)CCOCC2)cc1 | 12.5% (inactive)
O=C1/C(=C/c2ccc(F)cc2)CN(C(=O)C(Cl)Cl)C/C1=C\c1ccc(F)cc1 | -74.3% (active)
COc1ccc(Nc2ncccc2/C=C/C(=O)c2cc(OC)c(OC)c(OC)c2)cc1 | -15.1% (active)
O=C(Cc1cccc(OC(F)(F)F)c1)Nc1ccc(CCCCc2nnc(NC(=O)Cc3ccccn3)s2)nn1 | 17.5% (inactive)

Structure (SMILES) | growth
C=C1C(=O)O[C@H]2[C@H]1CC/C(COC(=O)/C=C\C(=O)NCc1ccc(Cn3c(=O)sn(CCCl)c3=O)cc1)=C\CC[C@@]1(C)O[C@@H]21 | 94.6% (inactive)
CNC(=O)c1ccccc1Nc1nc(Nc2cc(OC)c(OC)c(OC)c2)ncc1Br | 61.4% (inactive)
Cc1ccc(C=C2C(=O)NC(=O)NC2=O)cc1 | 95.9% (inactive)
O=C(CN1CCCCCC1)Nc1nc2ccc(NCc3ccc(Cl)cc3)cc2s1 | 84.3% (inactive)
COc1ccc(C(=O)Cn2c(C(=O)c3ccc(Cl)cc3)nc3ccccc32)cc1 | 68.9% (inactive)
C#CCO[C@H]1CC(CC#C)(CC#C)C(=O)[C@@H]2[C@H]1[C@H]1C[C@@H]3[C@@]4(C)CCC[C@@](C)(C(=O)OC)[C@@H]4CC[C@@]23C=C1C(C)C | 58.8% (inactive)
Fc1ccc2[nH]cc(-c3nc(-c4c[nH]c5ccncc45)cs3)c2c1 | 7.43% (active)
O=C(CSc1nc(-c2ccccc2)cc(=O)[nH]1)Nc1nc(-c2ccccc2)cs1 | 78.8% (inactive)
O=C1/C(=C2\SC(=S)N(C3CC3)C2=O)SC(=S)N1C1CC1 | 92% (inactive)
COc1ccc(Cn2cc3c(c2-c2ccccc2)CCc2cnoc2-3)cc1 | 27.4% (inactive)
Cc1nn(-c2ccccc2)c(N)c1N=C1NC(=O)/C(=C/c2ccc(Br)cc2)S1 | 74% (inactive)
CN(C)c1ccc(/C=C(\C#N)c2cc3ccccc3[nH]2)cc1 | 28.3% (inactive)
COC(=O)c1c2c(c(C)[n+]([O-])c1C)C(=O)C(NCc1ccc(OC)cc1)=CC2=O | 4.67% (active)
O=C1/C(=C\c2cccc3nccnc23)SC(=S)N1CCc1ccc(O)cc1 | 84% (inactive)
Cc1cn(-c2cc(NC(=O)c3cncc(C#Cc4c(N)ncc5ccc(F)cc45)c3)cc(C(F)(F)F)c2)cn1 | 71.7% (inactive)
CCCCNC(=O)Oc1ccc(/C(=C(/C)Cc2ccc(OC)cc2)c2ccc(OCCN3CCCCCC3)cc2)cc1 | 65.5% (inactive)
COc1ccc(-c2n[nH]c(=O)c3nc(NC(=S)Nc4ccc(Oc5ccccc5)cc4)sc23)cc1 | 83.8% (inactive)
O=C(/C=C/C12c3ccccc3C(c3ccccc31)C1C(=O)NC(=O)C12)c1ccc(Br)cc1 (stereo not drawn) | 29.8% (inactive)
C=CN(C(=O)N1CCN(c2cc3c(cc2F)c(=O)c(C(=O)O)cn3C2CC2)CC1)c1nc(-c2ccc(OC)cc2)cs1 | 16.4% (inactive)
Cc1cc(Nc2ccc(C(=O)N3CCCC3)cc2)nc(NCCCNc2ccnc3cc(Cl)ccc23)n1 | 93.3% (inactive)
